Experimental data: PubChem BioAssay (Tox21)
Records with an inconclusive call do not appear. A call without a number means that no potency is given here. Calls of active or inactive are those of the source. Unless noted, the call rests on the fitted dose curve; in most records, active means well fitted curve in the direction sought with a large enough effect in the repeat runs; inconclusive means weak or mixed curves; inactive means no such curve, though single readings can be large; an effect the other way counts as inactive or inconclusive.

Columns and labels:
[1] = qHTS assay to identify small molecule agonists of the sonic hedgehog signaling (Shh) pathway (AID 1259368; calls by dose curve;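 further: NIH/3T3-derived 3T3Gli1-Luc cells carrying a stable Gli1-driven firefly luciferase reporter; series mostly up to about 92 µM; nearly all actives have a fitted effect of over 15% in size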)
Outline: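 3T3Gli1-Luc (NIH/3T3 clone, stable Gli1-Luc); 4 hr pre-incubation, then cpd in DMSO 24 hr, 37 C/5% CO2; luciferase reagent 30 min RT; luminescence.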

[2] = qHTS assay to identify small molecule antagonists of the sonic hedgehog signaling (Shh) pathway (AID 1259369; calls by dose curve; further: nearly all actives have a fitted effect of over 45% in size; further: potency means the concentration at half of the fitted maximal effect)
Outline: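 3T3Gli1-Luc, conditioned-medium-stimulated, 24hr cpd, 37C/5% CO2; Gli1-driven firefly Luc luminescence after 30min RT with luciferase reagent. Cells plated 4hr before cpd.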

[3] = molecular target: Estrogen receptor beta (Homo sapiens) (UniProt Q92731); test: qHTS assay to identify small molecule agonists of the estrogen receptor beta (ER-beta) signaling pathway (AID 1259377; active means well fitted activation curve with a large enough effect in the signal ratio in the repeat runs, not every such curve was filed as active; the % refers to the signal ratio)
Outline: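 A UAS-controlled beta-lactamase reporter in ER-beta-UAS-bla HEK293T cells reports receptor activation. Compounds act for 16 hr at 37C in 2% charcoal-stripped serum, and a FRET substrate is read by fluorescence after 2 hours.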

[4] = molecular target: Estrogen receptor beta (Homo sapiens) (UniProt Q92731); test: qHTS assay to identify small molecule antagonists of the estrogen receptor beta (ER-beta) signaling pathway (AID 1259378; active means well fitted inhibition curve with a large enough effect in the signal ratio in the repeat runs, not every such curve was filed as active; the % refers to the signal ratio; further: potency means the concentration at half of the fitted maximal effect)
Outline: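 ER-beta-UAS-bla HEK293T cells in 2% charcoal-stripped FBS medium treated with compound plus 1nM final 17-beta-estradiol for 16 hr at 37C. Beta-lactamase reporter read by FRET substrate fluorescence after 2 hours at room temperature.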

[5] = qHTS assay to identify small molecule agonists of the androgen receptor (AR) signaling pathway in the presence of an antagonist - cell viability counter screen (AID 1259379); further: nearly all actives have a fitted effect of over 25% in size; further: potency means the concentration at half of the fitted maximal effect
Outline: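 Cells: MDA-kb2 (MMTV-luc, AR and GR elements), 3,000/well, 5 hr settle. Added: nilutamide 3.0uM final, then compounds (15 conc.). Incubation: 16 hr, 37C, no CO2. Read-out: CellTiter-Fluor, 1 hr, fluorescence.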

[6] = qHTS assay to identify small molecule agonists of the estrogen receptor beta (ER-beta) signaling pathway - cell viability counter screen (AID 1259380); further: nearly all actives have a fitted effect of over 30% in size; further: potency means the concentration at half of the fitted maximal effect
Outline: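 HEK293T ER-beta-UAS-bla; 2% CS-FBS; 6 hr pre-plate, 16 hr cpd at 37C/5% CO2; LiveBLAzer read first, then CellTiter-Glo 30 min RT, luminescence.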

[7] = qHTS assay to identify small molecule agonists or antagonists of the thyroid stimulating hormone receptor (TSHR) signaling pathway - wild type cell line counter screen (AID 1259384; calls by dose curve)
Outline: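 Wild-type Hek293 cells, 800/well, 18 h at 37C, then compound with Ro20-1724 for 30 min RT. cAMP by HTRF (cAMP-d2/anti-cAMP cryptate), 1 h RT, fluorescence read. 15 concentrations, triplicates.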

[8] = molecular target: Thyrotropin receptor (Homo sapiens) (UniProt P16473); test: qHTS assay to identify small molecule antagonists of the thyroid stimulating hormone receptor (TSHR) signaling pathway (AID 1259385; calls by dose curve; further: nearly all actives have a fitted effect of over 20% in size)
Outline: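 TSHR-HEK293 cells (800/well) plated 18 h, then compounds with Ro20-1724 and TSH at 1.5 ng/mL final, 30 min at room temperature. cAMP quantified by HTRF (cAMP-d2/anti-cAMP-cryptate, 1 h); 15 concentrations in triplicate.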

[9] = qHTS assay to identify small molecule agonists of the estrogen receptor alpha (ER-alpha) signaling pathway in the presence of an antagonist - cell viability counter screen (AID 1259386);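 further: cells exposed to compounds for 22 h at 37 °C before the viability read; nearly all actives have a fitted effect of over 30% in size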; further: potency means the concentration at half of the fitted maximal effect
Outline: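 VM7Luc4E2, stripped-serum pre-culture 5 d; 24hr plating; +ICI-182,780 10.0nM final; cpds 15 conc, 22hr, 37C/5% CO2; CellTiter-Fluor added at 21hr, fluorescence 1hr later.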

[10] = molecular target: Progesterone receptor (Homo sapiens) (UniProt P06401); test: qHTS assay to identify small molecule agonists of the progesterone receptor (PR) signaling pathway (AID 1346784; calls by dose curve; further: nearly all actives have a fitted effect of over 30% in size)
Outline: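 Agonist mode, quantitative HTS format in a HEK 293T line expressing a UAS-controlled beta-lactamase reporter; 16 hr compound exposure at 37C in 2% charcoal-stripped FBS, then LiveBLAzer B/G FRET fluorescence.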

[11] = molecular target: Progesterone receptor (Homo sapiens) (UniProt P06401); test: qHTS assay to identify small molecule antagonists of the progesterone receptor (PR) signaling pathway (AID 1346795; active means well fitted inhibition curve with a large enough effect in the signal ratio in the repeat runs, not every such curve was filed as active; the % refers to the signal ratio; further: potency means the concentration at half of the fitted maximal effect)
Outline: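 HEK293T PR-UAS-bla reporter cells in charcoal-stripped serum (2%) received compound after a 6 hr settling period, followed by R5020 agonist at 1 nM final; 16 hr incubation preceded the FRET substrate step and fluorescence measurement.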

[12] = qHTS assay to identify small molecule antagonists of the progesterone receptor (PR) signaling pathway - cell viability counter screen (AID 1346798); further: series mostly up to about 92 µM; nearly all actives have a fitted effect of over 50% in size
Outline: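 Same-well multiplex: after 16 hr at 37C with compound and R5020 stimulation, HEK293T cells carrying a UAS-bla reporter received LiveBLAzer substrate (2 hr RT), then CellTiter-Glo (30 min RT) for luminescent viability.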

[13] = qHTS assay to identify small molecule antagonists of the TGF-beta/Smad signaling pathway - cell viability counter screen (AID 1346824); further: nearly all actives have a fitted effect of over 50% in size; further: potency means the concentration at half of the fitted maximal effect
Outline: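 SBE-bla HEK 293T cells, incubated overnight, then compound plus 0.25 ng/mL TGF-beta1 (stock added) for 5 hr at 37 C. Viability was read in the same wells by CellTiter-Glo luminescence after 30 min at room temperature.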

[14] = qHTS assay to identify small molecule agonists of the TGF-beta/Smad signaling pathway - cell viability counter screen (AID 1346829); further: top concentration of the series differs between compounds; nearly all actives have a fitted effect of over 45% in size
Outline: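 Tox21 qHTS format: SBE-bla HEK 293T cells treated with DMSO-dissolved compounds for 5 hr; CellTiter-Glo luminescence after 30 min at room temperature.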

[15] = qHTS assay to identify small molecule agonists of the TGF-beta/Smad signaling pathway (AID 1346859; active means well fitted activation curve with a large enough effect in the signal ratio in the repeat runs, not every such curve was filed as active; the % refers to the signal ratio; further: series mostly up to about 77 µM)
Outline: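 Smad-responsive beta-lactamase reporter cells (HEK 293T) received compounds from DMSO stocks after overnight attachment, were incubated 5 hr, then treated 2 hr with FRET substrate before dual-emission fluorescence measurement (405 nm excitation).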

[16] = molecular target: Thyrotropin-releasing hormone receptor (Homo sapiens) (UniProt P34981); test: qHTS assay to identify small molecule antagonists of the thyrotropin-releasing hormone receptor (TRHR) signaling pathway (AID 1346877; active means well fitted inhibition curve with a large enough effect in the repeat runs, not every such curve was filed as active; further: series mostly up to about 51 µM)
Outline: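 Intracellular calcium fluorescence, read kinetically every second over 3 min, reports TRH-evoked signalling in HEK293 cells carrying TRHR. Test compounds were added 5 min ahead of a 1 nM TRH challenge.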

[17] = qHTS assay to identify small molecule antagonists of the estrogen receptor beta (ER-beta) signaling pathway - cell viability counter screen (AID 1259382); further: nearly all actives have a fitted effect of over 55% in size; further: potency means the concentration at half of the fitted maximal effect
Outline: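 Cells: ER-beta-UAS-bla HEK293T, 2,000/well, 2% CS-FBS, 6 hr settle. Cpd + E2 (1nM final), 16 hr, 37C/5% CO2. Bla FRET substrate 2 hr RT, then CellTiter-Glo 30 min RT, luminescence.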

[18] = molecular target: Estrogen receptor (Homo sapiens) (UniProt P03372); test: qHTS assay to identify small molecule agonists of the estrogen receptor alpha (ER-alpha) signaling pathway in the presence of an antagonist (AID 1259383; calls by dose curve; further: top concentration of the series differs between compounds; nearly all actives have a fitted effect of over 15% in size)
Outline: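 VM7Luc4E2, endog. ER-alpha + 4×ERE-luc; charcoal-stripped FBS, phenol red-free, 5 d; 24hr plating; +10.0nM ICI-182,780 (final); cpds 15 conc, 22hr, 37C/5% CO2; ONE-Glo luminescence.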

[19] = qHTS assay to identify small molecule agonists of the progesterone receptor (PR) signaling pathway - cell viability counter screen (AID 1346799; calls by dose curve; further: nearly all actives have a fitted effect of over 45% in size)
Outline: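 Counter screen for cytotoxicity: compound-treated PR-UAS-bla HEK293T cells (16 hr, 37C, 5% CO2) were assayed with CellTiter-Glo, luminescence measured after 30 min at room temperature.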

[20] = molecular target: Androgen receptor (Homo sapiens) (UniProt P10275); test: qHTS assay to identify small molecule agonists of the androgen receptor (AR) signaling pathway in the presence of an antagonist (AID 1259381; calls by dose curve; further: nearly all actives have a fitted effect of over 15% in size)
Outline: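 MDA-kb2 cells, 3,000/well, rested 5hr at 37C/0% CO2 → nilutamide 3.0uM final or buffer → compounds, 15 conc. → 16hr at 37C → ONE-Glo, 30min RT → luminescence.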

Chain of Estrogen receptor (Homo sapiens) (P03372 whole entry, looked up): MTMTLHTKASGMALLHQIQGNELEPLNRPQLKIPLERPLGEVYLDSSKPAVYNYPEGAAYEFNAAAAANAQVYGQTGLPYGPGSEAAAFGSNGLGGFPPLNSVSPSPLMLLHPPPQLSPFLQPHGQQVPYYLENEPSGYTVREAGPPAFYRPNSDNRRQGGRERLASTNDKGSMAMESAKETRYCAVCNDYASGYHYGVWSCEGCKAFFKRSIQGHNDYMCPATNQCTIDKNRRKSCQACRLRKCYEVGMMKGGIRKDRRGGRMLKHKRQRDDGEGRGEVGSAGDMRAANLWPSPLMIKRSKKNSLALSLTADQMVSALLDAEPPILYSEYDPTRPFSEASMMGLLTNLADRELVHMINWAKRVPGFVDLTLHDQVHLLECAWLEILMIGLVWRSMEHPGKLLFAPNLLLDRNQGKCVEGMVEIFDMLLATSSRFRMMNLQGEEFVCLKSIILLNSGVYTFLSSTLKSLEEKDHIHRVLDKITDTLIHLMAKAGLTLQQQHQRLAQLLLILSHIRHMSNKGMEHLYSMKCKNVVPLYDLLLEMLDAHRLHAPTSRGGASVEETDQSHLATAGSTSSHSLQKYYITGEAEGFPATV
Chain of Progesterone receptor (Homo sapiens) (P06401 whole entry, looked up): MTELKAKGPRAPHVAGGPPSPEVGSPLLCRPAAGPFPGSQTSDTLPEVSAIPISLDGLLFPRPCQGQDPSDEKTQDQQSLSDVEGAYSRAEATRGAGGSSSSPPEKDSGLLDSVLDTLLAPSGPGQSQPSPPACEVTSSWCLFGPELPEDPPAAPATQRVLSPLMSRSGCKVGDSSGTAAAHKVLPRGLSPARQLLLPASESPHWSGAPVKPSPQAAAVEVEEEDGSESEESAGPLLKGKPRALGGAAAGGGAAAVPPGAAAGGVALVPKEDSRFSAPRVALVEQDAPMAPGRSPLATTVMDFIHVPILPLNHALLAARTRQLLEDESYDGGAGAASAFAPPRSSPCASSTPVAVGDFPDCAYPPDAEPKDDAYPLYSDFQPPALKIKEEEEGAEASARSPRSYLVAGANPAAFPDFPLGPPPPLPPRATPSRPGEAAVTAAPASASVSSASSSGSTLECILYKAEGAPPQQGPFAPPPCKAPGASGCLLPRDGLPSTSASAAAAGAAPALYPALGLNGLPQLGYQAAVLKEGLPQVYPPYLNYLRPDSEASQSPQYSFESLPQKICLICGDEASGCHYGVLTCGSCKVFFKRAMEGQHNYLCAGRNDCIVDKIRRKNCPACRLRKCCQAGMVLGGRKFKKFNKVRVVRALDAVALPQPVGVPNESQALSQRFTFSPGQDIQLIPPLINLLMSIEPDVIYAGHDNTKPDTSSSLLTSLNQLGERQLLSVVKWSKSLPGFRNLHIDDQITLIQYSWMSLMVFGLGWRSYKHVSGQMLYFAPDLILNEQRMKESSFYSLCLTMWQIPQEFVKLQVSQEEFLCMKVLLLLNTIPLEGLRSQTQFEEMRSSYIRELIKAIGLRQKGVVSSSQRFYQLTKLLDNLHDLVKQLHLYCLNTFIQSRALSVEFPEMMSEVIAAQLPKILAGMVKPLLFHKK
Chain of Thyrotropin receptor (Homo sapiens) (P16473 whole entry, looked up): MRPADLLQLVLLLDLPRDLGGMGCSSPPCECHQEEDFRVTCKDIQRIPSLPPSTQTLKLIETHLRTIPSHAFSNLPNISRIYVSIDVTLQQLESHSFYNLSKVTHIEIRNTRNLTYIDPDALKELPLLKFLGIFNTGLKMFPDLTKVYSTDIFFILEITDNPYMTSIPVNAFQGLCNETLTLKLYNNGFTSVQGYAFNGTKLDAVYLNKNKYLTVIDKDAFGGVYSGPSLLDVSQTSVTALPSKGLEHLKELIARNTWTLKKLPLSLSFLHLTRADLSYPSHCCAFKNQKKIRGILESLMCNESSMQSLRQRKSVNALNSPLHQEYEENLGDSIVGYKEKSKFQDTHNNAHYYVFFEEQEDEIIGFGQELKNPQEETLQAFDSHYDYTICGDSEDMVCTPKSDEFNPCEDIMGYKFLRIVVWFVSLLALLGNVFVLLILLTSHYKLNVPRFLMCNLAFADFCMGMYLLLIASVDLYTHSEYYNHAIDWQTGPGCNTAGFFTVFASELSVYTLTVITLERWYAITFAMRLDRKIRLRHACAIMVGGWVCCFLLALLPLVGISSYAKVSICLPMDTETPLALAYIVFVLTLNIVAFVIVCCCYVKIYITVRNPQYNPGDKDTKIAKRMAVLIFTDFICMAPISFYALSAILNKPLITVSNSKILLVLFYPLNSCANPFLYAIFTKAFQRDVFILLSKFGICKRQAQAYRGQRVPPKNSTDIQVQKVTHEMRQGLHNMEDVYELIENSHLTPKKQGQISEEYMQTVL
Chain of Estrogen receptor beta (Homo sapiens) (Q92731 whole entry, looked up): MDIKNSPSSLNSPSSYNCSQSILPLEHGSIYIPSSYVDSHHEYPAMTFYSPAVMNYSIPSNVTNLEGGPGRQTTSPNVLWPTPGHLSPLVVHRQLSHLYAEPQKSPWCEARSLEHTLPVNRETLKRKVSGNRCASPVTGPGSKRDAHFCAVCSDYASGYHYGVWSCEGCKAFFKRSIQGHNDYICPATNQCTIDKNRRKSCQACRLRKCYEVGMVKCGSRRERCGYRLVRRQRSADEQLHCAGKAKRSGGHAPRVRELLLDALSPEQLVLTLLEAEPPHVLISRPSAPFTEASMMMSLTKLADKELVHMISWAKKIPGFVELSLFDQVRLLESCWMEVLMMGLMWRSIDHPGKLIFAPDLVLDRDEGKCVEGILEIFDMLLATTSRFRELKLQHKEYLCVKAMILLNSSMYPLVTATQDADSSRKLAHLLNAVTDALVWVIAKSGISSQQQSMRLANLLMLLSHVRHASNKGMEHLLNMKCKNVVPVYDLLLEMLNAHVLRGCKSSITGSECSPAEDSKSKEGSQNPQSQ
Chain of Thyrotropin-releasing hormone receptor (Homo sapiens) (P34981 whole entry, looked up): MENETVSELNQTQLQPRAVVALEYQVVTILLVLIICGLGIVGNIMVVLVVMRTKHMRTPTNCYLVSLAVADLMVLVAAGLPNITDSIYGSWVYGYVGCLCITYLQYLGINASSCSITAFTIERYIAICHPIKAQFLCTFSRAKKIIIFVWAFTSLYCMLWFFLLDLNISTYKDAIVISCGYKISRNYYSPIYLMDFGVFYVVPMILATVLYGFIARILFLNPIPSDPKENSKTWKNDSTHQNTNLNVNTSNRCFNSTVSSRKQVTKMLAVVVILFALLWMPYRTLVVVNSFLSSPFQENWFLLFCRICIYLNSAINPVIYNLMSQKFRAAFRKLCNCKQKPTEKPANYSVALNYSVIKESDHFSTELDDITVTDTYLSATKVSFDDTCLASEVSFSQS
Chain of Androgen receptor (Homo sapiens) (P10275 whole entry, looked up): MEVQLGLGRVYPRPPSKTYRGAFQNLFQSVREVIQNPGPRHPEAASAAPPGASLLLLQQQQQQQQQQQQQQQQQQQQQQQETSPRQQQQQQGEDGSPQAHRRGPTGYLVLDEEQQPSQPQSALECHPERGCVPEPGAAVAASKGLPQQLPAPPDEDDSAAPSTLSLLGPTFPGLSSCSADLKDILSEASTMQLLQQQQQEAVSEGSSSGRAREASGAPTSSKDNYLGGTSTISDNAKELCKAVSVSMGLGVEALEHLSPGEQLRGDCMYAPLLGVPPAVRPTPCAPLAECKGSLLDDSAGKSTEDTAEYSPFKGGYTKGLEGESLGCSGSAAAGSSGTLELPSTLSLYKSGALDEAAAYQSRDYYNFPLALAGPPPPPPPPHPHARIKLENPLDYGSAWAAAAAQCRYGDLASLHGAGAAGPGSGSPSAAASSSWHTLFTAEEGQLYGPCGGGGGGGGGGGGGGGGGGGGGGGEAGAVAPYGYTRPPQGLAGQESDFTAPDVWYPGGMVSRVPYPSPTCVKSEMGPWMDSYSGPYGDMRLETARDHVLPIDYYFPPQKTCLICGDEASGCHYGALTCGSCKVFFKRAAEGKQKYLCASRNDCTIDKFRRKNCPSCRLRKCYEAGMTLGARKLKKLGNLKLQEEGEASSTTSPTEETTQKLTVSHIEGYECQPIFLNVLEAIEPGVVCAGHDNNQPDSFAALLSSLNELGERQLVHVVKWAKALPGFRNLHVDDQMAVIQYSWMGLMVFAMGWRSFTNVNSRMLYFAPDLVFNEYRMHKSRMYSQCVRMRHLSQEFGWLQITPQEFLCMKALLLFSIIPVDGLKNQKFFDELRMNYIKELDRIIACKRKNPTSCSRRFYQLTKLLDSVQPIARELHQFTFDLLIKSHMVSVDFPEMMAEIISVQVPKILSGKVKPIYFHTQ

Structure (SMILES) | Potency [1] | Potency [2] | Potency [3] | Potency [4] | Potency [5] | Potency [6] | outcome [7] | Potency [8] | Potency [9] | Potency [10] | Potency [11] | Potency [12] | Potency [13] | Potency [14] | Potency [15] | outcome [16] | Potency [17] | Potency [18] | Potency [19] | Potency [20]
CC(C)C=O | inactive | inactive | inactive | inactive | inactive | inactive | inactive | inactive | inactive | inactive | inactive | inactive | inactive | inactive | inactive | inactive | – | – | – | –
CCCCN1CCCC1C(=O)Nc1c(C)cc(C)cc1C (stereo not given) | inactive | inactive | inactive | – | inactive | inactive | inactive | – | inactive | inactive | – | inactive | inactive | inactive | inactive | inactive | inactive | inactive | inactive | –
Brc1cc(Br)c(Oc2cc(Br)c(Br)cc2Br)cc1Br | inactive | inactive | – | inactive | inactive | 29.9 µM (active) | inactive | inactive | inactive | inactive | – | – | inactive | inactive | inactive | inactive | – | inactive | – | –
Cc1cccc(N(C)C(=S)Oc2ccc3c(c2)CCC3)c1 | inactive | inactive | inactive | – | inactive | – | – | – | inactive | inactive | 11.9 µM (active) | – | inactive | inactive | inactive | – | inactive | inactive | inactive | –
CCC1CO1 (stereo not given) | inactive | inactive | – | inactive | inactive | inactive | inactive | inactive | – | inactive | inactive | inactive | inactive | inactive | inactive | – | – | – | inactive | –
Oc1cc2c(cc1O)[C@H]1c3ccc(O)c(O)c3OC[C@@]1(O)C2 | inactive | 17.4 µM (active) | inactive | – | 61.9 µM (active) | inactive | – | – | 27.6 µM (active) | – | – | – | inactive | inactive | inactive | inactive | inactive | inactive | – | –
CC1(CN2CCC(n3c(=O)[nH]c4ccccc43)CC2)OCc2ccccc2-n2cccc21 (stereo not given) | inactive | 23.7 µM (active) | inactive | – | 29.8 µM (active) | 23.7 µM (active) | inactive | inactive | – | – | – | – | inactive | inactive | inactive | – | 29.8 µM (active) | inactive | – | –
O=C1c2ccccc2C(=O)C1c1nc2ccccc2c(Br)c1O | inactive | inactive | – | inactive | – | inactive | inactive | inactive | inactive | inactive | inactive | inactive | inactive | inactive | – | – | inactive | – | – | –
C=C/C(C)=C/C/C=C(\C)CCC=C(C)C | inactive | 27.3 µM (active) | inactive | – | inactive | – | inactive | inactive | inactive | inactive | inactive | inactive | inactive | inactive | inactive | – | – | inactive | – | –
COc1ccccc1NC(=O)c1cc2ccccc2cc1O | inactive | 27.3 µM (active) | – | 17.2 µM (active) | – | 54.5 µM (active) | inactive | – | inactive | – | 24.3 µM (active) | – | 49 µM (active) | – | inactive | – | – | inactive | – | inactive
